Measured values as given in PubChem BioAssay AID1377 (University of Pittsburgh Molecular Library Screening Center, 2008).
Among all 220,000 compounds or so, about 830 (0.38%) were called active. Only a selection was taken, and actives are over-represented in it overall. Values without a mark were called inactive.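 Rule for the calls: active = activation, scaled between plate controls, above about 75% (limit read from the data); inactive = activation under that limit.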

Test: inhibitors of zVAD-triggered necroptosis, primary screen, L929 cells (AID 1377);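 note: 0% = zVAD with DMSO and 100% = DMSO alone without zVAD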
Conditions: ATP luminescence, 24 h, at 10 µM, active compounds read high; with zVAD 60 µM unless noted

Compound | viability rescue
C=CCO/N=C/C1=C(O)C(C(=O)OC)C(C)(C)CC1=O (configuration not stated) | 4.04%
CC(NC(=S)NC1CCCCC1)C(c1ccccc1)N1CCOCC1 (configuration not stated) | -0.76%
Clc1ccc(-c2cc(-c3ccccn3)on2)c(Cl)c1 | -0.1%
CC(C)NC(=O)NC(=O)COC(=O)c1ccc(NC(=O)CC#N)cc1 | 78.9% (active)
COc1ccc(C(=O)NNC(=O)c2cnccn2)cc1[N+](=O)[O-] | -0.17%
CCn1c(SCC(=O)Nc2ccc(OC)c(OC)c2)nnc1-c1c[nH]c2ccccc12 | 1.56% [with zVAD 20 µM]
COc1ccc2nc(NC(=O)NC3CCCCC3)sc2c1 | 85.7% (active)
NC(=O)C[n+]1cccc(C(N)=O)c1 | 1.24%
CC(C)OCCCNc1ncnc2c1[nH]c1ccc(F)cc12 | 4.34% [with zVAD 20 µM]
CCOC(=O)c1cn[nH]c1NC(=S)Nc1ccccc1 | 2.47%
C=CCNC(=O)CC12CC3CC(C1)CC(CC(=O)NCC=C)(C3)C2 | 0.48%
CCn1c(CN2C(=O)CSc3ccccc32)n[nH]c1=S | 0.15%
Cc1csc(NC(=O)NC2(C(F)(F)F)Oc3ccccc3O2)n1 | 78.5% [with zVAD 20 µM] (active)
O=C(c1ccco1)N1CCN(CCOc2ccccc2)CC1 | -0.6%
CCCn1c(SCC(=O)Nc2cccc(C(=O)OCC)c2)nnc1-c1ccoc1C | -0.07% [with zVAD 20 µM]
O=C(CSc1ccc([N+](=O)[O-])cn1)Nc1ccc(N2CCOCC2)c(Cl)c1 | 80.2% (active)
C[C@@H]1C[C@@H]2O[C@H]2/C=C\C=C\C(=O)Cc2c(Cl)c(O)cc(O)c2C(=O)O1 | 83% (active)
CC1CCCCC1NC(=O)CO/N=C/c1ccc(OC(F)F)cc1 (configuration not stated) | 0.48%
CC(=O)Nc1ccc(NC(=S)NC(=O)/C=C/c2ccccc2)cc1 | 80.5% (active)
Cc1[nH]c(=O)c(C(=O)/C=C/c2ccccc2)c2c1CCCC2 | 79.8% [with zVAD 20 µM] (active)
CCN(CC)CCNS(=O)(=O)c1ccc(/C=C/C(=O)O)cc1 | 1.05%
CC(=O)NCCC(=O)Nc1cc(S(=O)(=O)N2CCOCC2)ccc1N1CCOCC1 | 0.76%
COc1cc([C@H](Cc2ccccc2)NC(C)=O)oc(=O)c1 | -0.39%
Nc1ccc(Nc2ccccc2)cc1 | 0.51% [with zVAD 20 µM]

Compound | viability rescue
CCOC(=O)C(=O)C1C(=O)Nc2ccccc21 (configuration not stated) | -0.07%
COc1ccc(/C=N/NS(=O)(=O)c2ccc(NC(C)=O)cc2)cc1 | 0.07%
Cc1cc(C)nc(NNC2=CC(=O)CC(C)(C)C2)n1 | 0.66%
CC(=O)Nc1cccc(-c2csc(Nc3cccc(C)n3)n2)c1 | 0.49% [with zVAD 20 µM]
Cc1cc(NC(=O)Nc2ccc(Cl)cc2)n(-c2ccccc2)n1 | 22.9%
Cc1cc(C(=O)NNS(=O)(=O)c2ccccc2C(F)(F)F)nn1C(C)(C)C | 0.49%
O=C(Cn1cnc2ccccc2c1=O)Nc1cccc(S(=O)(=O)N2CCCCC2)c1 | 2.04%
O=C(COC(=O)c1ccc(Cl)nc1)NCc1cccs1 | 1%
Cc1ccc(NC(=O)NC2CCCCC2)cc1S(=O)(=O)N1CCOCC1 | 75.4% (active)
COc1ccc(CNC(=O)CN2CCC(n3nnc4cc(F)ccc43)CC2)cc1 | -0.59%
Cc1ccc(-c2csc(N(Cc3ccco3)C(=O)c3cccs3)n2)cc1 | -0.54%
CC1=NNC(=O)C1CC(=O)N/N=C/c1ccncc1 (configuration not stated) | -0.36%
O=C(O)c1ccccc1-c1ccccc1C(=O)Nc1nccs1 | 1.12%
COc1ccc(/C(N)=N/OC(=O)Cc2ccccc2)cc1 | 0.52%
Cc1cccc(NC(=O)CSc2nc3c(c(=O)[nH]2)CCCC3)c1C | 0.25%
Cc1ccc(C(=O)Nc2ccccc2C(=O)NC2CCCCC2)cc1S(=O)(=O)N1CCOCC1 | -0.61%
CCNc1nc(NCC)nc(N/N=C/c2ccc(O)c(OC)c2)n1 | 0.27%
Cc1ccc(NC(=O)c2ccccn2)cc1S(=O)(=O)N1CCOCC1 | 1.5%
O=C(Nc1ccccc1)Nc1ccc(C(F)(F)F)cn1 | 16.8%
COC(=O)c1[nH]c2ccccc2c1NS(=O)(=O)c1ccc(OC)cc1OC | -0.08%
CCOc1cccc2c1OC1(CCCCC1)N1N=C(c3cccnc3)CC21 (configuration not stated) | 1.15%
Cc1ccc(NC(=O)C/C(N)=N/O)cc1Cl | 1.11%
O=C(O)CCn1c(O)c(C=C2N=c3ccccc3=N2)sc1=S | -0.21%
